From the supplement of paper PMC6897291 come the findings set out here.

This assay relates to U-2932. The assay is described as follows: growth inhibition by drug alone (1 - RLU/untreated control) (fraction); higher = stronger inhibition. As to conditions: 177Lu-lilotomab satetraxetan 0 ug/ml. The procedure:
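U-2932 ABC-DLBCL cells were pretreated or not for 18 h with 1 ug/ml 177Lu-lilotomab satetraxetan (600 MBq/mg), washed and seeded (3000 cells/well) on 384-well plates pre-printed with the Selleck Cambridge Cancer Compound library. Viability was read by RealTime-Glo luminescence on days 3-6 after seeding. Effect = 1 - RLU/mean RLU of the 48 untreated no-drug control wells per plate; Bliss score = (M-E)/(1-Fa), with E the expected Bliss-additive effect.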

Turning to `Cc1cc2c(C(C)C)c(O)c(O)c(C=O)c2c(O)c1-c1c(C)cc2c(C(C)C)c(O)c(O)c(C=O)c2c1O` [Gossypol], the “growth inhibition by drug alone” value was -0.0803 (10 nM, time (day): 3); -0.0436 (10 nM, time (day): 4); -0.0537 (10 nM, time (day): 5); -0.0327 (10 nM, time (day): 6); -0.00328 (1000 nM, time (day): 3); 0.00751 (1000 nM, time (day): 4). Also, the “growth inhibition by drug alone” value reads like this: (1000 nM, time (day): 5) 0.00351; (1000 nM, time (day): 6) 0.0148.

For `O=C(O)c1nn(Cc2ccc(Cl)cc2Cl)c2ccccc12` [Lonidamine], the “growth inhibition by drug alone” value by setting is: (10 nM, time (day): 3) 0.129; (10 nM, time (day): 4) 0.0861; (10 nM, time (day): 5) 0.00199; (10 nM, time (day): 6) -0.13; (1000 nM, time (day): 3) 0.0943; (1000 nM, time (day): 4) 0.0942. Also, the “growth inhibition by drug alone” value was -0.0767 (1000 nM, time (day): 5) and -0.0595 (1000 nM, time (day): 6).

Regarding `Cn1cc(C2=C(c3cn(C4CCN(Cc5ccccn5)CC4)c4ccccc34)C(=O)NC2=O)c2ccccc21`, the “growth inhibition by drug alone” value runs as follows: (10 nM, time (day): 3) -0.0338; (10 nM, time (day): 4) -0.0583; (10 nM, time (day): 5) -0.0539; (10 nM, time (day): 6) 0.0229; (1000 nM, time (day): 3) -0.144; (1000 nM, time (day): 4) -0.131. The “growth inhibition by drug alone” value was -0.13 (1000 nM, time (day): 5) and -0.0775 (1000 nM, time (day): 6).

For `C[C@]12CCC(=O)C(O)=C1CC[C@@H]1[C@@H]2CC[C@]2(C)C(=O)CC[C@@H]12` [Formestane], the “growth inhibition by drug alone” value reads like this: (10 nM, time (day): 3) -0.0202; (10 nM, time (day): 4) -0.0416; (10 nM, time (day): 5) -0.00849; (10 nM, time (day): 6) 0.0511; (1000 nM, time (day): 3) -0.0617; (1000 nM, time (day): 4) -0.0526. In addition, the “growth inhibition by drug alone” value is -0.0433 (1000 nM, time (day): 5) and 0.0231 (1000 nM, time (day): 6).

For the compound `C=C1C[C@@H]2[C@H](CC[C@]3(C)C(=O)CC[C@@H]23)[C@@]2(C)C=CC(=O)C=C12` [Exemestane], the “growth inhibition by drug alone” value was 0.0753 (10 nM, time (day): 3); 0.00319 (10 nM, time (day): 4); -0.0809 (10 nM, time (day): 5); -0.0708 (10 nM, time (day): 6); -0.0344 (1000 nM, time (day): 3); -0.0359 (1000 nM, time (day): 4). For the same compound, the “growth inhibition by drug alone” value (1000 nM, time (day): 5) is -0.1 and the “growth inhibition by drug alone” value (1000 nM, time (day): 6) stood at 0.0186.
